Reference: PubChem BioAssay (Tox21)
Results filed as inconclusive are left out. Activity calls are given as the source filed them. Unless noted, calls follow the shape of the dose curve; as a rule, active = well fitted curve in the direction sought with a large enough effect in the repeat runs; inconclusive = weak or mixed curves; inactive = no such curve, though single readings can be large; an effect the other way counts as inactive or inconclusive.

How the values were obtained:
[1] = qHTS assay to identify small molecule agonists of H2AX (AID 1224845; active = well fitted activation curve with a large enough effect in the signal ratio in the repeat runs, not every such curve was filed as active; the % refers to the signal ratio); settings: CHO-K1 phospho-H2AX Ser139 HTRF, 3 h; series mostly up to 154 µM
Procedure, shortened: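 Phospho-H2AX Ser139 measured by HTRF (ex 320 nm; em 665 and 620 nm) after 24 hr antibody incubation. Compounds, 15 concentrations, 0.76% DMSO, were applied to CHO-K1 cells for 3hr at 37C before lysis.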

[2] = qHTS assay to identify small molecule agonists of the hypoxia (HIF-1) signaling pathway (AID 1224846; active = well fitted activation curve with a large enough effect in the signal ratio in the repeat runs, not every such curve was filed as active; the % refers to the signal ratio); settings: HRE-bla ME-180 cells, beta-lactamase ratio, 17 h; series mostly up to 76.8 µM
Procedure, shortened: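 HRE-bla ME-180 beta-lactamase reporter cells in medium with 0.5% dialyzed FBS, pre-incubated 5 h then exposed to compounds 17 h at 37C, 5% CO2; reporter induction read with CCF4-AM FRET substrate.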

[3] = qHTS assay to identify small molecule agonists of H2AX - cell viability counter screen (AID 1224847; calls by dose curve; also: top concentration of the series differs between compounds; nearly all actives have a fitted effect of over 30% in size); settings: CHO-K1 viability, CellTiter-Glo luminescence, 3 h; series mostly up to 154 µM
Procedure, shortened: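 Read-out: CellTiter-Glo luminescence, 30 min RT. Cells: wild-type CHO-K1, 1000/well, 10% FBS, plated overnight at 37C. Treatment: 15 concentrations, 3 hr, 37C, 0.76% DMSO.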

[4] = qHTS assay to identify small molecule agonists of the estrogen related receptor (ERR) signaling pathway from Tox21 library (AID 1224849; calls by dose curve; also: nearly all actives have a fitted effect of over 15% in size); settings: ERR reporter cell line, ONE-Glo luciferase, 18 h; at 92.4 µM (top of the series) unless noted
Procedure, shortened: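 ERR reporter cells (NTP line) pre-incubated 6 hours at 37 C, then exposed to compounds for 18 hours at 37 C. ONE-Glo luciferase luminescence was read after 30 minutes at room temperature.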

[5] = qHTS RealTime-Glo MT Cell Viability Assay in HepG2 cells - 24 hour (AID 1224867); settings: RealTime-Glo luminescence; series mostly up to 76.8 µM; also: nearly all actives have a fitted effect of over 50% in size
Procedure, shortened: (§1)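 HepG2 cells were seeded at 600 cells/well together with NanoLuc luciferase and a cell-permeant prosubstrate, preincubated 5 h at 37 C/5% CO2, then pin-dosed with compounds in DMSO. Nonlytic luminescence from viable cells was read at each time point.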

[6] = qHTS RealTime-Glo MT Cell Viability Assay in HEK293 cells - 32 hour (AID 1224868); settings: RealTime-Glo luminescence; series mostly up to 76.8 µM; also: nearly all actives have a fitted effect of over 50% in size; also: potency is read from the fitted curve at half-maximal effect
Procedure, shortened: (§2)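 HEK293 cells were seeded at 600 cells/well together with NanoLuc luciferase and cell-permeant prosubstrate, preincubated 5 h at 37 C/5% CO2, then given compound in DMSO by pintool. Luminescence from viable-cell prosubstrate reduction was read repeatedly over 40 h.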

[7] = A CellTox Green Cytotoxicity Assay to monitor cytotoxicity in HEK293 cells - 0 hour (AID 1224869); settings: CellTox Green fluorescence; series mostly up to 76.8 µM; also: nearly all actives have a fitted effect of over 50% in size
Procedure, shortened: (§3)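 HEK293 cells, 600/well, were preincubated 5 hours and then exposed to compounds at 37 C for up to 40 hours. A cell-impermeant cyanine dye staining dead-cell DNA was read by fluorescence at 0, 8, 16, 24, 32 and 40 h time points.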

[8] = qHTS RealTime-Glo MT Cell Viability Assay in HepG2 cells - 40 hour (AID 1224870); settings: RealTime-Glo luminescence; series mostly up to 76.8 µM; also: nearly all actives have a fitted effect of over 50% in size
Procedure, shortened: (§4)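 Real-time viability: cells seeded at 600 per well together with NanoLuc and cell-permeant prosubstrate, compounds added after 5 h incubation. Luminescence tracked at 0, 8, 16, 24, 32 and 40 h of exposure.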

[9] = A CellTox Green Cytotoxicity Assay to monitor cytotoxicity in HEK293 cells - 40 hour (AID 1224871); settings: CellTox Green fluorescence; series mostly up to 76.8 µM; also: nearly all actives have a fitted effect of over 45% in size
Procedure, shortened: as §3

[10] = qHTS RealTime-Glo MT Cell Viability Assay in HEK293 cells - 16 hour (AID 1224872); settings: RealTime-Glo luminescence; series mostly up to 76.8 µM; also: nearly all actives have a fitted effect of over 50% in size; also: potency is read from the fitted curve at half-maximal effect
Procedure, shortened: as §2

[11] = qHTS RealTime-Glo MT Cell Viability Assay in HepG2 cells - 8 hour (AID 1224873); settings: RealTime-Glo luminescence; series mostly up to 76.8 µM; also: nearly all actives have a fitted effect of over 55% in size
Procedure, shortened: as §4

[12] = qHTS RealTime-Glo MT Cell Viability Assay in HEK293 cells - 40 hour (AID 1224874); settings: RealTime-Glo luminescence; max response: stronger effect = lower value; also: nearly all actives have a fitted effect of over 50% in size; also: potency is read from the fitted curve at half-maximal effect
Procedure, shortened: (§5)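 600 cells/well were plated with the nonlytic NanoLuc/prosubstrate reagent, pre-incubated 5 h, then given 23 nL of compound in DMSO. Incubation at 37 C for 40 h, with luminescence from viable-cell-reduced substrate read repeatedly from 0 h.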

[13] = A CellTox Green Cytotoxicity Assay to monitor cytotoxicity in HepG2 cells - 16 hour (AID 1224876); settings: CellTox Green fluorescence; series mostly up to 76.8 µM; also: nearly all actives have a fitted effect of over 45% in size
Procedure, shortened: (§6)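 HepG2 cells, 600/well, preincubated 5 h with CellTox Green dye, then exposed to Tox21 compounds in DMSO at 37 C for up to 40 h. Dead-cell DNA fluorescence read at the indicated time point.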

[14] = qHTS RealTime-Glo MT Cell Viability Assay in HepG2 cells - 32 hour (AID 1224877); settings: RealTime-Glo luminescence; series mostly up to 76.8 µM; also: nearly all actives have a fitted effect of over 55% in size
Procedure, shortened: as §1

[15] = A CellTox Green Cytotoxicity Assay to monitor cytotoxicity in HepG2 cells - 24 hour (AID 1224878); settings: CellTox Green fluorescence; series mostly up to 76.8 µM; also: nearly all actives have a fitted effect of over 45% in size
Procedure, shortened: as §6

[16] = A CellTox Green Cytotoxicity Assay to monitor cytotoxicity in HepG2 cells - 40 hour (AID 1224879); settings: CellTox Green fluorescence; series mostly up to 76.8 µM; also: nearly all actives have a fitted effect of over 40% in size; also: potency is read from the fitted curve at half-maximal effect
Procedure, shortened: as §6

[17] = qHTS RealTime-Glo MT Cell Viability Assay in HEK293 cells - 0 hour (AID 1224880); settings: RealTime-Glo luminescence; series mostly up to 76.8 µM; also: top concentration of the series differs between compounds; nearly all actives have a fitted effect of over 45% in size
Procedure, shortened: as §5

[18] = A CellTox Green Cytotoxicity Assay to monitor cytotoxicity in HEK293 cells - 32 hour (AID 1224881); settings: CellTox Green fluorescence; series mostly up to 76.8 µM; also: nearly all actives have a fitted effect of over 40% in size
Procedure, shortened: as §3

[19] = A CellTox Green Cytotoxicity Assay to monitor cytotoxicity in HEK293 cells - 24 hour (AID 1224875); settings: CellTox Green fluorescence; series mostly up to 76.8 µM; also: nearly all actives have a fitted effect of over 45% in size
Procedure, shortened: as §3

[20] = qHTS assay to identify small molecule antagonists of the estrogen related receptor (ERR) signaling pathway from Tox21 library (AID 1224848); settings: ERR reporter cell line, luciferase antagonist mode, 18 h; series mostly up to 92.4 µM; also: nearly all actives have a fitted effect of over 50% in size; also: potency is read from the fitted curve at half-maximal effect
Procedure, shortened: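 Antagonist-mode screen of the Tox21 10K library in an NTP-provided ERR reporter cell line; 18 h compound exposure at 37 C, luminescence measured with ONE-Glo.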
% is scaled to controls: 0 for no effect and ±100 for the full control effect.

c1cc(CCCc2ccncc2)ccn1
inactive: Potency [1] | Potency [2] | Potency [3] | activity change, positive = activation [4] -26.9% | Potency [5] | Potency [6] | Potency [7] | Potency [8] | Potency [9] | Potency [10] | Potency [11] | max response [12] -17.4% | Potency [13] | Potency [14] | Potency [15] | Potency [16] | Potency [17] | Potency [18]

CCCCCCCCCOS(=O)(=O)O
inactive: Potency [1] | Potency [2] | Potency [3] | Potency [5] | Potency [6] | Potency [7] | Potency [8] | Potency [9] | Potency [10] | Potency [11] | max response [12] 4.38% | Potency [19] | Potency [13] | Potency [14] | Potency [15] | Potency [16] | Potency [17] | Potency [18]

O=C(O)c1ccc(S(=O)(=O)O)cc1C(=O)O
inactive: Potency [1] | Potency [2] | Potency [3] | Potency [20] | activity change, positive = activation [4] -2.89% | Potency [7] | Potency [8] | Potency [9] | Potency [11] | Potency [19] | Potency [13] | Potency [14] | Potency [15] | Potency [16] | Potency [17] | Potency [18]

COc1ccc(-c2nc3ccc(C4=NNC(=O)CC4C)cc3[nH]2)cc1 (stereo not given)
inactive: Potency [1] | Potency [2] | Potency [3] | Potency [20] | Potency [5] | Potency [7] | Potency [8] | Potency [9] | Potency [11] | Potency [19] | Potency [13] | Potency [14] | Potency [15] | Potency [17] | Potency [18]
active: Potency [6] 8.49 µM | Potency [10] 9.52 µM | Potency [12] 7.56 µM | Potency [16] 21.3 µM

COc1cc2c(cc1OC)C(C(C(=O)N(CCc1ccc(OC)c(OC)c1OC)CCc1ccc(OC)c(OC)c1OC)c1ccccc1)=NCC2 (stereo not given)
inactive: Potency [1] | Potency [2] | Potency [3] | activity change, positive = activation [4] -49.6% [at 42.5 µM] | Potency [7] | Potency [9] | Potency [19] | Potency [15] | Potency [16] | Potency [18]
active: Potency [20] 26.6 µM | Potency [6] 3.38 µM | Potency [10] 3.01 µM | Potency [12] 3.38 µM

CC1=CCCC(C)(C)C12CCC(C)O2 (stereo not given)
inactive: Potency [1] | Potency [2] | Potency [3] | Potency [5] | Potency [6] | Potency [7] | Potency [8] | Potency [9] | Potency [10] | Potency [11] | max response [12] -12.5% | Potency [19] | Potency [13] | Potency [14] | Potency [15] | Potency [16] | Potency [17] | Potency [18]

CC(C)(CO)[N+](=O)[O-]
inactive: Potency [1] | Potency [2] | Potency [3] | Potency [5] | Potency [6] | Potency [7] | Potency [8] | Potency [9] | Potency [10] | Potency [11] | max response [12] 3.49% | Potency [19] | Potency [13] | Potency [14] | Potency [15] | Potency [16] | Potency [17] | Potency [18]

O=[N+]([O-])c1ccc2[nH]ncc2c1
inactive: Potency [1] | Potency [2] | Potency [3] | Potency [5] | Potency [6] | Potency [7] | Potency [8] | Potency [9] | Potency [10] | Potency [11] | max response [12] -13.3% | Potency [19] | Potency [13] | Potency [14] | Potency [15] | Potency [16] | Potency [17] | Potency [18]

CCc1c(C(=O)NN2CCCCC2)nn(-c2ccc(Cl)cc2Cl)c1-c1ccc(Br)cc1
inactive: Potency [1] | Potency [2] | Potency [3] | activity change, positive = activation [4] -62% | Potency [7] | Potency [9] | Potency [10] | Potency [19] | Potency [13] | Potency [15] | Potency [16] | Potency [17] | Potency [18]
active: Potency [20] 1.22 µM

CCOC(=O)Cc1cccc2ccccc12
inactive: Potency [1] | Potency [2] | Potency [3] | Potency [20] | activity change, positive = activation [4] -0.505% | Potency [6] | Potency [7] | Potency [8] | Potency [9] | Potency [10] | Potency [11] | max response [12] -4.39% | Potency [19] | Potency [14] | Potency [17] | Potency [18]

COC(C)OC
inactive: Potency [1] | Potency [2] | Potency [3] | Potency [20] | activity change, positive = activation [4] -2.66% | Potency [6] | Potency [7] | Potency [8] | Potency [9] | Potency [10] | Potency [11] | max response [12] 5.31% | Potency [19] | Potency [13] | Potency [14] | Potency [15] | Potency [16] | Potency [17] | Potency [18]

CCCCC(CC)COC(=O)COc1ccc(Cl)cc1Cl (stereo not given)
inactive: Potency [1] | Potency [2] | Potency [3] | Potency [5] | Potency [6] | Potency [7] | Potency [8] | Potency [9] | Potency [10] | Potency [11] | max response [12] 11% | Potency [19] | Potency [13] | Potency [14] | Potency [15] | Potency [16] | Potency [17] | Potency [18]

O=C1OC(CN2CCOCC2)CN1/N=C/c1ccc([N+](=O)[O-])o1 (stereo not given)
inactive: Potency [1] | Potency [2] | Potency [3] | Potency [5] | Potency [6] | Potency [7] | Potency [8] | Potency [9] | Potency [10] | Potency [11] | max response [12] -0.929% | Potency [19] | Potency [13] | Potency [14] | Potency [15] | Potency [16] | Potency [17] | Potency [18]

CNC(=O)CN(CCN(CCN(CC(=O)[O-])CC(=O)NC)CC(=O)[O-])CC(=O)[O-].O.[Gd+3]
inactive: Potency [1] | Potency [2] | Potency [3] | Potency [5] | Potency [6] | Potency [7] | Potency [8] | Potency [9] | Potency [10] | Potency [11] | max response [12] 2.96% | Potency [19] | Potency [13] | Potency [14] | Potency [15] | Potency [16] | Potency [17] | Potency [18]

O=C(O)C1(C(=O)Nc2ccc(Cl)cc2Cl)CC1
inactive: Potency [1] | Potency [2] | Potency [3] | Potency [5] | Potency [6] | Potency [7] | Potency [8] | Potency [9] | Potency [10] | Potency [11] | max response [12] -17.6% | Potency [19] | Potency [13] | Potency [14] | Potency [15] | Potency [16] | Potency [17] | Potency [18]
